From article PMC11102866, “Nucleosome-bound NR5A2 structure reveals pioneer factor mechanism by DNA minor groove anchor competition”

B1: 87 (nucleosome)
DNA 1: ATCCTGGAGAATCCCGGTGCCGAGGCCGCTCAATTGGTCGTAGACAGCTCTAGCACCGCTTAAACGCACGTACGCGCTGTCCCCCGCGTTCAAGGCCACAAGGGGATTACTCCCTAGTCTCCAGGCACGTGTCAGATATATACATCCTGTGAT
DNA 2: ATCACAGGATGTATATATCTGACACGTGCCTGGAGACTAGGGAGTAATCCCCTTGTGGCCTTGAACGCGGGGGACAGCGCGTACGTGCGTTTAAGCGGTGCTAGAGCTGTCTACGACCAATTGAGCGGCCTCGGCACCGGGATTCTCCAGGAT
modifications: reconstituted with mouse histones H2A, H2B, H3.3 and H4
B2: 88 (nucleosome)
DNA 1: ATCCTGGAGAATCCCGGTGCCGAGGCCGCTCAATTGGTCGTAGACAGCTCTAGCACCGCTTAAACGCACGTACGCGCTGTCCCCCGCGTTTCAAGGCCAAAGGGGATTACTCCCTAGTCTCCAGGCACGTGTCAGATATATACATCCTGTGAT
DNA 2: ATCACAGGATGTATATATCTGACACGTGCCTGGAGACTAGGGAGTAATCCCCTTTGGCCTTGAAACGCGGGGGACAGCGCGTACGTGCGTTTAAGCGGTGCTAGAGCTGTCTACGACCAATTGAGCGGCCTCGGCACCGGGATTCTCCAGGAT
modifications: reconstituted with mouse histones H2A, H2B, H3.3 and H4
B3: 92 (nucleosome)
DNA 1: ATCCTGGAGAATCCCGGTGCCGAGGCCGCTCAATTGGTCGTAGACAGCTCTAGCACCGCTTAAACGCACGTACGCGCTGTCCCCCGCGTTTTAATCAAGGCCAGGATTACTCCCTAGTCTCCAGGCACGTGTCAGATATATACATCCTGTGAT
DNA 2: ATCACAGGATGTATATATCTGACACGTGCCTGGAGACTAGGGAGTAATCCTGGCCTTGATTAAAACGCGGGGGACAGCGCGTACGTGCGTTTAAGCGGTGCTAGAGCTGTCTACGACCAATTGAGCGGCCTCGGCACCGGGATTCTCCAGGAT
modifications: reconstituted with mouse histones H2A, H2B, H3.3 and H4
B4: 91 (nucleosome)
DNA 1: ATCCTGGAGAATCCCGGTGCCGAGGCCGCTCAATTGGTCGTAGACAGCTCTAGCACCGCTTAAACGCACGTACGCGCTGTCCCCCGCGTTTTATCAAGGCCAGGGATTACTCCCTAGTCTCCAGGCACGTGTCAGATATATACATCCTGTGAT
DNA 2: ATCACAGGATGTATATATCTGACACGTGCCTGGAGACTAGGGAGTAATCCCTGGCCTTGATAAAACGCGGGGGACAGCGCGTACGTGCGTTTAAGCGGTGCTAGAGCTGTCTACGACCAATTGAGCGGCCTCGGCACCGGGATTCTCCAGGAT
modifications: reconstituted with mouse histones H2A, H2B, H3.3 and H4
B5: 93 (nucleosome)
DNA 1: ATCCTGGAGAATCCCGGTGCCGAGGCCGCTCAATTGGTCGTAGACAGCTCTAGCACCGCTTAAACGCACGTACGCGCTGTCCCCCGCGTTTTAACTCAAGGCCAGATTACTCCCTAGTCTCCAGGCACGTGTCAGATATATACATCCTGTGAT
DNA 2: ATCACAGGATGTATATATCTGACACGTGCCTGGAGACTAGGGAGTAATCTGGCCTTGAGTTAAAACGCGGGGGACAGCGCGTACGTGCGTTTAAGCGGTGCTAGAGCTGTCTACGACCAATTGAGCGGCCTCGGCACCGGGATTCTCCAGGAT
modifications: reconstituted with mouse histones H2A, H2B, H3.3 and H4
B6: 84 (nucleosome)
DNA 1: ATCCTGGAGAATCCCGGTGCCGAGGCCGCTCAATTGGTCGTAGACAGCTCTAGCACCGCTTAAACGCACGTACGCGCTGTCCCCCGTCAAGGCCACGCCAAGGGGATTACTCCCTAGTCTCCAGGCACGTGTCAGATATATACATCCTGTGAT
DNA 2: ATCACAGGATGTATATATCTGACACGTGCCTGGAGACTAGGGAGTAATCCCCTTGGCGTGGCCTTGACGGGGGACAGCGCGTACGTGCGTTTAAGCGGTGCTAGAGCTGTCTACGACCAATTGAGCGGCCTCGGCACCGGGATTCTCCAGGAT
modifications: reconstituted with mouse histones H2A, H2B, H3.3 and H4
B7: 86 (nucleosome)
DNA 1: ATCCTGGAGAATCCCGGTGCCGAGGCCGCTCAATTGGTCGTAGACAGCTCTAGCACCGCTTAAACGCACGTACGCGCTGTCCCCCGCGTCAAGGCCACCAAGGGGATTACTCCCTAGTCTCCAGGCACGTGTCAGATATATACATCCTGTGAT
DNA 2: ATCACAGGATGTATATATCTGACACGTGCCTGGAGACTAGGGAGTAATCCCCTTGGTGGCCTTGACGCGGGGGACAGCGCGTACGTGCGTTTAAGCGGTGCTAGAGCTGTCTACGACCAATTGAGCGGCCTCGGCACCGGGATTCTCCAGGAT
modifications: reconstituted with mouse histones H2A, H2B, H3.3 and H4
B8: 85 (nucleosome)
DNA 1: ATCCTGGAGAATCCCGGTGCCGAGGCCGCTCAATTGGTCGTAGACAGCTCTAGCACCGCTTAAACGCACGTACGCGCTGTCCCCCGCTCAAGGCCAGCCAAGGGGATTACTCCCTAGTCTCCAGGCACGTGTCAGATATATACATCCTGTGAT
DNA 2: ATCACAGGATGTATATATCTGACACGTGCCTGGAGACTAGGGAGTAATCCCCTTGGCTGGCCTTGAGCGGGGGACAGCGCGTACGTGCGTTTAAGCGGTGCTAGAGCTGTCTACGACCAATTGAGCGGCCTCGGCACCGGGATTCTCCAGGAT
modifications: reconstituted with mouse histones H2A, H2B, H3.3 and H4
B9: 90 (nucleosome)
DNA 1: ATCCTGGAGAATCCCGGTGCCGAGGCCGCTCAATTGGTCGTAGACAGCTCTAGCACCGCTTAAACGCACGTACGCGCTGTCCCCCGCGTTTTTCAAGGCCAGGGGATTACTCCCTAGTCTCCAGGCACGTGTCAGATATATACATCCTGTGAT
DNA 2: ATCACAGGATGTATATATCTGACACGTGCCTGGAGACTAGGGAGTAATCCCCTGGCCTTGAAAAACGCGGGGGACAGCGCGTACGTGCGTTTAAGCGGTGCTAGAGCTGTCTACGACCAATTGAGCGGCCTCGGCACCGGGATTCTCCAGGAT
modifications: reconstituted with mouse histones H2A, H2B, H3.3 and H4
B10: 82 (nucleosome)
DNA 1: ATCCTGGAGAATCCCGGTGCCGAGGCCGCTCAATTGGTCGTAGACAGCTCTAGCACCGCTTAAACGCACGTACGCGCTGTCCCCTCAAGGCCAACCGCCAAGGGGATTACTCCCTAGTCTCCAGGCACGTGTCAGATATATACATCCTGTGAT
DNA 2: ATCACAGGATGTATATATCTGACACGTGCCTGGAGACTAGGGAGTAATCCCCTTGGCGGTTGGCCTTGAGGGGACAGCGCGTACGTGCGTTTAAGCGGTGCTAGAGCTGTCTACGACCAATTGAGCGGCCTCGGCACCGGGATTCTCCAGGAT
modifications: reconstituted with mouse histones H2A, H2B, H3.3 and H4
B11: 83 (nucleosome)
DNA 1: ATCCTGGAGAATCCCGGTGCCGAGGCCGCTCAATTGGTCGTAGACAGCTCTAGCACCGCTTAAACGCACGTACGCGCTGTCCCCCTCAAGGCCACCGCCAAGGGGATTACTCCCTAGTCTCCAGGCACGTGTCAGATATATACATCCTGTGAT
DNA 2: ATCACAGGATGTATATATCTGACACGTGCCTGGAGACTAGGGAGTAATCCCCTTGGCGGTGGCCTTGAGGGGGACAGCGCGTACGTGCGTTTAAGCGGTGCTAGAGCTGTCTACGACCAATTGAGCGGCCTCGGCACCGGGATTCTCCAGGAT
modifications: reconstituted with mouse histones H2A, H2B, H3.3 and H4
B12: 10 (nucleosome)
DNA 1: ATCCTGGAGAATTCAAGGCCAGAGGCCGCTCAATTGGTCGTAGACAGCTCTAGCACCGCTTAAACGCACGTACGCGCTGTCCCCCGCGTTTTAACCGCCAAGGGGATTACTCCCTAGTCTCCAGGCACGTGTCAGATATATACATCCTGTGAT
DNA 2: ATCACAGGATGTATATATCTGACACGTGCCTGGAGACTAGGGAGTAATCCCCTTGGCGGTTAAAACGCGGGGGACAGCGCGTACGTGCGTTTAAGCGGTGCTAGAGCTGTCTACGACCAATTGAGCGGCCTCTGGCCTTGAATTCTCCAGGAT
modifications: reconstituted with mouse histones H2A, H2B, H3.3 and H4
B13: 89 (nucleosome)
DNA 1: ATCCTGGAGAATCCCGGTGCCGAGGCCGCTCAATTGGTCGTAGACAGCTCTAGCACCGCTTAAACGCACGTACGCGCTGTCCCCCGCGTTTTCAAGGCCAAGGGGATTACTCCCTAGTCTCCAGGCACGTGTCAGATATATACATCCTGTGAT
DNA 2: ATCACAGGATGTATATATCTGACACGTGCCTGGAGACTAGGGAGTAATCCCCTTGGCCTTGAAAACGCGGGGGACAGCGCGTACGTGCGTTTAAGCGGTGCTAGAGCTGTCTACGACCAATTGAGCGGCCTCGGCACCGGGATTCTCCAGGAT
modifications: reconstituted with mouse histones H2A, H2B, H3.3 and H4
B14: 11 (nucleosome)
DNA 1: ATCCTGGAGAATCTCAAGGCCAAGGCCGCTCAATTGGTCGTAGACAGCTCTAGCACCGCTTAAACGCACGTACGCGCTGTCCCCCGCGTTTTAACCGCCAAGGGGATTACTCCCTAGTCTCCAGGCACGTGTCAGATATATACATCCTGTGAT
DNA 2: ATCACAGGATGTATATATCTGACACGTGCCTGGAGACTAGGGAGTAATCCCCTTGGCGGTTAAAACGCGGGGGACAGCGCGTACGTGCGTTTAAGCGGTGCTAGAGCTGTCTACGACCAATTGAGCGGCCTTGGCCTTGAGATTCTCCAGGAT
modifications: reconstituted with mouse histones H2A, H2B, H3.3 and H4
B15: 94 (nucleosome)
DNA 1: ATCCTGGAGAATCCCGGTGCCGAGGCCGCTCAATTGGTCGTAGACAGCTCTAGCACCGCTTAAACGCACGTACGCGCTGTCCCCCGCGTTTTAACCTCAAGGCCAATTACTCCCTAGTCTCCAGGCACGTGTCAGATATATACATCCTGTGAT
DNA 2: ATCACAGGATGTATATATCTGACACGTGCCTGGAGACTAGGGAGTAATTGGCCTTGAGGTTAAAACGCGGGGGACAGCGCGTACGTGCGTTTAAGCGGTGCTAGAGCTGTCTACGACCAATTGAGCGGCCTCGGCACCGGGATTCTCCAGGAT
modifications: reconstituted with mouse histones H2A, H2B, H3.3 and H4

Target: NR5A2 wild type;histone octamer (Homo sapiens;, UniProt O00482;C0HKE1;Q6ZWY9;P84244;P62806 1-541;2-130;2-126;2-136;2-103, |)
Assay: SeEN-seq (EMSA of nucleosome library followed by sequencing); 0.8 uM human NR5A2; 20 mM Tris-HCl pH 7.5, 120 mM NaCl, 1 mM MgCl2, 10 uM ZnCl2, 1 mM DTT, 100 ug/ml BSA, room temperature, 30 min; 0.1 uM nucleosome library; high values mean tight binding

Row | Binder | binding signal
1 | B1 | 0.601 log2 enrichment (bound/unbound, relative to Widom 601)
2 | B2 | 0.636 log2 enrichment (bound/unbound, relative to Widom 601)
3 | B3 | 0.711 log2 enrichment (bound/unbound, relative to Widom 601)
4 | B4 | 0.711 log2 enrichment (bound/unbound, relative to Widom 601)
5 | B5 | 0.842 log2 enrichment (bound/unbound, relative to Widom 601)
6 | B6 | 0.634 log2 enrichment (bound/unbound, relative to Widom 601)
7 | B7 | 0.668 log2 enrichment (bound/unbound, relative to Widom 601)
8 | B8 | 0.756 log2 enrichment (bound/unbound, relative to Widom 601)
9 | B9 | 0.821 log2 enrichment (bound/unbound, relative to Widom 601)
10 | B10 | 0.634 log2 enrichment (bound/unbound, relative to Widom 601)
11 | B11 | 0.795 log2 enrichment (bound/unbound, relative to Widom 601)
12 | B12 | 5.16 log2 enrichment (bound/unbound, relative to Widom 601)
13 | B13 | 0.658 log2 enrichment (bound/unbound, relative to Widom 601)
14 | B14 | 4.08 log2 enrichment (bound/unbound, relative to Widom 601)
15 | B15 | 1.36 log2 enrichment (bound/unbound, relative to Widom 601)

Target: mouse Nr5a2 wild type;histone octamer (Mus musculus;, UniProt P45448;C0HKE1;Q6ZWY9;P84244;P62806 1-560;2-130;2-126;2-136;2-103, |)
Assay: SeEN-seq (EMSA of nucleosome library followed by sequencing); 1.2 uM mouse Nr5a2; 20 mM Tris-HCl pH 7.5, 120 mM NaCl, 1 mM MgCl2, 10 uM ZnCl2, 1 mM DTT, 100 ug/ml BSA, room temperature, 30 min; 0.1 uM nucleosome library; high values mean tight binding

Row | Binder | binding signal
16 | B1 | 0.435 log2 enrichment (bound/unbound, relative to Widom 601)
17 | B2 | 0.614 log2 enrichment (bound/unbound, relative to Widom 601)
18 | B3 | 0.905 log2 enrichment (bound/unbound, relative to Widom 601)
19 | B4 | 0.746 log2 enrichment (bound/unbound, relative to Widom 601)
20 | B5 | 0.875 log2 enrichment (bound/unbound, relative to Widom 601)
21 | B6 | 0.756 log2 enrichment (bound/unbound, relative to Widom 601)
22 | B7 | 0.515 log2 enrichment (bound/unbound, relative to Widom 601)
23 | B8 | 0.748 log2 enrichment (bound/unbound, relative to Widom 601)
24 | B9 | 0.52 log2 enrichment (bound/unbound, relative to Widom 601)
25 | B10 | 0.729 log2 enrichment (bound/unbound, relative to Widom 601)
26 | B11 | 0.693 log2 enrichment (bound/unbound, relative to Widom 601)
27 | B12 | 4.92 log2 enrichment (bound/unbound, relative to Widom 601)
28 | B13 | 0.574 log2 enrichment (bound/unbound, relative to Widom 601)
29 | B14 | 4.04 log2 enrichment (bound/unbound, relative to Widom 601)
30 | B15 | 1.22 log2 enrichment (bound/unbound, relative to Widom 601)
